Screening results (PubChem)
Bcl-xL primary = inhibitors of human Bcl-xL, primary screen, biochemical, fluorescence polarization, HTS. Bcl-2-like protein 1 (Homo sapiens), Q07817. GST-Bcl-xL / FITC-Bim BH3 peptide fluorescence polarization. inhibition, % at 10.9 µM. 320,000 compounds, 0.7% hits. AID 2129, 2009;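 active = inhibition above the mean of all tested compounds plus 3 SD, cutoff set per campaign, cut at about 30% in these data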;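 also: 0% = DMSO wells and 100% = unlabeled Bim-BH3 peptide competitor; inhibitors lower millipolarization by displacing the labeled peptide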
EBV gp42 inh = Epstein-Barr virus gp42 inhibitors, primary screen, biochemical, uHTS, fluorescence polarization; Glycoprotein 42 (Epstein-Barr virus (strain AG876)), Q1HVG2; Fluorescence polarization binding assay, mP read-out; inhibition, % (tested at 21.74 µM); 220,000 compounds, 0.42% hits; AID 1085, 2008; in the data active = inhibition above about 50%
Target sequence (Q1HVG2 whole entry, looked up): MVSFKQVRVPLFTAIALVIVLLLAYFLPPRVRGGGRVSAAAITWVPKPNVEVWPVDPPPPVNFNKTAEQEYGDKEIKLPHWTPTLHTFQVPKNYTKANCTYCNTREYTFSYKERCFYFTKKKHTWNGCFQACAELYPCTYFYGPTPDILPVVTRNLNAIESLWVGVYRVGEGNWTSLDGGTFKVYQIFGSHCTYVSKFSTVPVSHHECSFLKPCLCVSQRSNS
MCL1 BIM primary = inhibitors of MCL1 binding to BIM-BH3, primary screen, biochemical, fluorescence polarization; Induced myeloid leukemia cell differentiation protein Mcl-1 (Homo sapiens), Q07820; GST-MCL1 / FITC-Bim-BH3 fluorescence polarization; inhibition, % at 10.9 µM; 320,000 compounds, 0.68% hits;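 active = inhibition above the mean inhibition of all tested compounds plus 3 SD, set per campaign, cut at about 40% in these data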;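 also: 0% = DMSO wells and 100% = unlabeled Bim-BH3 peptide control; higher means more loss of mP so more displacement of Bim peptide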
E coli Lon inh = inhibitors of E. coli Lon protease, primary screen, biochemical, fluorescence polarization | inhibition, % at 7.94 µM | purified E. coli Lon protease | 360,000 compounds, 0.42% hits; in the data active = inhibition above about 13%, passing the limit was not always enough;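 also: 0% = enzyme with probe and DMSO and 100% = no enzyme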
MEX-5 binding = MEX-5 zinc finger RNA-binding disruptors – biochemical, C. elegans, fluorescence polarization, MLPCN library, primary screen. Zinc finger protein mex-5 (Caenorhabditis elegans), Q9XUB2. MEX-5/FITC-TCR2 RNA binding; stronger effect = lower value. activity score (negative = inhibition of binding), % at 10 µM. 300,000 compounds, 0.38% hits;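 active = inhibition past about -25% in most replicates, and total fluorescence under double the plate's negative control median, limit read from the data; inconclusive = replicates evenly split on the limit, or fluorescence at least double controls; inactive = too little inhibition in most replicates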;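 also: 0% = DMSO and -100% = 5 µM competing unlabeled TCR2 RNA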
Target sequence (Q9XUB2 whole entry, looked up): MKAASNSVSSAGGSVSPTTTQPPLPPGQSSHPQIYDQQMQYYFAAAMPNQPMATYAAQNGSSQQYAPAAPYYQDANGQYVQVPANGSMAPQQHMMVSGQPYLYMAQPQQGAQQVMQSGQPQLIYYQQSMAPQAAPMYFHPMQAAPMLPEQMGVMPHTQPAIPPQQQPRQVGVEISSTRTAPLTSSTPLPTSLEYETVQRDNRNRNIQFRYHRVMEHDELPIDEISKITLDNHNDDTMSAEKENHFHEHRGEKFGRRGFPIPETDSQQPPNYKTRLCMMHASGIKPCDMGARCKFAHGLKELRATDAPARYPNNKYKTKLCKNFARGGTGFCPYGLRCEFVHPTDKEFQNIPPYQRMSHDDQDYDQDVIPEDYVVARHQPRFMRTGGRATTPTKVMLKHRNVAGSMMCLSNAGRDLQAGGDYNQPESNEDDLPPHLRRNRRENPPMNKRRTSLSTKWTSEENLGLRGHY
GLD-1 RNA inh = GLD-1/TGE RNA complex disruptors, primary screen, biochemical, fluorescence polarization | 320,000 compounds, 0.44% hits | purified GLD-1 + fluorescein TGE RNA | AID 2280, 2010 | Female germline-specific tumor suppressor gld-1 (Caenorhabditis elegans), Q17339 | inhibition, % at 5.96 µM;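 active = percent inhibition above a per-plate cutoff, the plate mean of test compounds plus 3 SD, cut at about 30% in these data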;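 also: 0% = DMSO wells with GLD-1 and probe and 100% = wells lacking GLD-1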
Numbers without * were called inactive; ? = inconclusive; / = no result shown. Sampled rows, rich in hits. Any-hit rate of the full collection: about 1.4%.

SMILES | Bcl-xL primary | EBV gp42 inh | MCL1 BIM primary | E coli Lon inh | MEX-5 binding | GLD-1 RNA inh
COc1cc(/C=N/N2C(=O)CSC2=S)ccc1O | 3.9 | -17.9 | 3.9 | -22.3 | -0.5 | -35.0
Cc1cccc(N2C(=O)C(O)=C(C(=O)c3cccs3)C2c2ccc(C(C)C)cc2)n1 (centres undefined) | 9.0 | 2.6 | 4.7 | 3.9 | 1.4 | 2.9
Cc1sc(NC(=O)CSc2n[nH]c(N)n2)c(C#N)c1C | / | / | / | -13.4 | / | /
ClCC1CN(Cc2ccccc2Cl)CCO1 (centres undefined) | 4.5 | -15.5 | 2.4 | 6.8 | 2.0 | -6.9
O=S(=O)(c1cccc(-c2csc(-c3cccnc3)n2)c1)N1CCOCC1 | 2.4 | 8.3 | -1.2 | -3.3 | -27.3* | 3.4
Cc1cc(C(=O)Cn2nc(C(=O)O)c3ccccc3c2=O)c(C)n1-c1ccc(F)cc1 | 3.9 | -2.5 | -1.1 | 4.2 | 1.6 | -2.6
COc1cc(/C=C/C(=O)O)ccc1O | 4.2 | / | -0.2 | -7.1 | 0.2 | 0.9
N#Cc1c(NC(=O)/C=C/C(=O)O)sc2c1CCN(Cc1ccccc1)C2 | -45.1 | / | -72.4 | -123.2 | -29.4* | -55.6
Cc1ccc(-c2cc(C(=O)NC3=NCCS3)c3ccccc3n2)cc1C | 90.0* | -13.0 | 20.9 | -6.3 | 2.0 | 26.8
Cc1cccn2c(=O)c3cc(C(=O)N(C)C)n(C)c3nc12 | 32.1* | 24.6 | 29.7 | 11.5 | -17.3 | 9.5
COc1ccc(CNC(=O)c2sc(=O)n(Cc3ccccc3OC)c2C)cc1 | / | / | / | 2.8 | / | /
Oc1ccc(CCNc2c3ccccc3nc3ccccc23)cc1O | 17.9 | / | 23.1 | -3.4 | -39.3* | -0.1
CN1CCc2c(sc(NC(=O)c3ccc4ccccc4c3)c2C(N)=O)C1 | -17.1 | / | -29.1 | -150.6 | -92.4* | -48.1
CCOC(=O)[C@]12CCCC=C1N(Cc1ccc3c(c1)OCO3)C(=O)[C@H](CC(=O)NCC13CC4CC(CC(C4)C1)C3)C2 | / | / | / | 8.3 | / | /
COc1ccc2nc(C)cc(N3CCOCC3)c2c1 | 4.5 | 84.3* | 1.9 | -0.9 | 2.3 | 6.6
Cc1ccc(N2C(=O)[C@@H]3[C@H](C2=O)C2c4ccccc4C=CN2[C@@H]3C(=O)c2ccco2)cc1 (some centres undefined) | / | 53.8* | / | 9.1 | / | /
CN(Cc1ccccc1)Cc1cc(=O)oc2ccc3ccccc3c12 | / | / | / | -16.2 | / | /
C=CCc1cccc2cc(C(=O)Nc3ccc(S(=O)(=O)Nc4nnc(CC)s4)cc3)c(=O)oc12 | 8.2 | 73.1* | 4.7 | 0.1 | 0.6 | 3.5
Cc1nc(=O)c(-c2ccccc2)c(C)n1-c1ccc(C(=O)O)cc1 | -1.8 | -15.9 | 3.5 | -8.4 | 1.0 | 10.8
COc1ccc2nc(C)cc(N3CCN(c4ccccc4)CC3)c2c1 | 2.7 | / | 8.1 | -2.2 | 2.0 | 3.9
CCOc1ccc(CCNC(=O)C2=C(C)C(=O)OC23CCCCC3)cc1OCC | 6.9 | -12.6 | 0.2 | -5.0 | -0.4 | 5.1
O=C(O)C(=O)/C(=C\c1ccsc1)c1ccc2ccccc2n1 | -2.4 | / | -10.5 | -9.8 | -47.9* | 2.7
Cn1nnnc1SCC(=O)Nc1ccccc1Br | -1.1 | / | 3.3 | -3.8 | 0.5 | 3.3
N#Cc1c2ccc(O)cc2n2ccccc12 | 44.6* | 35.7 | 44.2* | 15.5 | -6.6 | 12.9
CS(=O)(=O)N1Cc2cc(C(=O)NCC3CCCCC3)nc(-c3cccc(-c4cccnc4)c3)c2[C@H]1CCO | / | / | / | -1.9 | / | /
SMILES | Bcl-xL primary | EBV gp42 inh | MCL1 BIM primary | E coli Lon inh | MEX-5 binding | GLD-1 RNA inh
COc1cccc(C(=O)NCC2CCN(c3ccc(S(=O)(=O)N4CCOCC4)cc3)CC2)c1 | -0.1 | -14.9 | -0.9 | -0.1 | -30.1* | -6.7
COC(=O)[C@]12C(=O)NC[C@H](CN1c1ccc(C(F)(F)F)cc1)N2C | / | / | / | 0.5 | / | -0.9
COc1ccc(Cl)cc1NC(=O)CN(C)C(=O)c1cc2c(s1)CCCC2 | / | / | / | -5.5 | / | /
Oc1ccc(/C=N/Nc2ccc(Cl)nn2)c(O)c1O | 28.0 | / | 35.3 | 15.5 | -48.2* | 10.1
Cc1cc(C=C2C(=O)c3ccccc3C2=O)c(C)n1-c1ccccc1 | -1.4 | 56.6* | -3.3 | -14.9 | -7.6 | 3.3
NS(=O)(=O)c1ccc(-c2cccc(/C=C3\SC(=O)NC3=O)c2)cc1 | -1.5 | / | 17.1 | -3.9 | -35.8* | 0.3
COc1ccc(-n2c(O)c(/C=N/NS(=O)(=O)c3cc(C)ccc3C)c3ccccc3c2=O)cc1OC | 54.2* | -18.8 | 34.3 | -448.9 | -30.5* | -74.2
NC(=O)c1c(NC(=O)c2ccccc2)sc2c1CCN(Cc1ccccc1)C2 | -40.9 | / | -75.6 | -168.7 | -27.2* | -120.6
Cc1ccc(S(=O)(=O)N2C[C@H]3C(=O)C[C@@H](c4ccccc4)N(S(C)(=O)=O)[C@H]3C[C@H]2c2ccccc2)cc1 | / | / | / | -3.6 | / | /
NC(=O)CSc1nnc(CSc2ncccn2)n1-c1ccccc1 | -1.6 | -14.0 | -1.0 | -0.2 | 1.5 | 4.1
O=C1C([N+](=O)[O-])=C(O)c2cccc3cccc1c23 | / | / | / | / | -40.0* | /
CCN(CC(=O)Nc1c(C(=O)OC)[nH]c2ccc(Cl)cc12)c1ccc2c(c1)OCO2 | 49.2* | 10.9 | 49.0* | 8.3 | 0.1 | 0.5
Cc1ccc(/C=C2\Oc3c(ccc(O)c3CN3CCN(CCO)CC3)C2=O)cc1 | 47.7* | -1.9 | 36.6 | -50.1 | -31.5* | -2.2
C/C(=C\c1ccccc1)C(=O)Nc1ccc(Cl)cn1 | 0.0 | / | -9.8 | 0.2 | 1.4 | 7.9
COC(=O)c1ccc(C2Nc3ccc(/C(C)=N/NC(=O)C(OC)c4ccccc4)cc3C3C=CCC32)cc1 (centres undefined) | 33.9* | / | 61.3* | 1.9 | 0.1 | 10.0
CSC1=NSC2=NC(=O)/C(=C\c3coc4ccccc4c3=O)C(=N)N12 | -16.7 | 76.5* | -38.7 | -360.0 | / | -91.1
COc1cccc(NC(=O)c2cccs2)c1 | 4.8 | 3.6 | 9.5 | 0.7 | -0.3 | -0.8
CN=C1S/C(=C\c2ccc(SC)cc2)C(=O)N1C | -2.7 | / | -4.5 | 0.7 | -1.3 | 3.3
Cc1c2cnn(CC(=O)Nc3c(F)c(F)cc(F)c3F)c(=O)c2c(C)n1Cc1ccccc1F | 35.3* | 13.0 | 41.4* | -1.1 | 0.3 | 3.3
CCCCn1c(N)c(S(=O)(=O)c2ccc(C)cc2)c2nc3ccccc3nc21 | 7.0 | -4.0 | 11.4 | 0.3 | 2.4 | 7.3
CC(C)(C)c1ccc(C(=O)Oc2ccc3c(c2)OCC3=O)cc1 | -0.6 | -8.8 | 2.1 | 2.1 | 2.8 | -6.2
N#Cc1cccnc1N1CCN(C(=O)c2[nH]c(C(F)(F)F)nc2-c2ccccc2)CC1 | / | / | / | -9.3 | / | /
